In the supplement of paper PMC3342239:
Structures can show the parent of a compound that is named as a salt.

system: Saccharomyces cerevisiae; test: fraction of cells in G1 phase (DNA content, flow cytometry); higher = more cells with unreplicated DNA (G1 delay); conditions: temperature: 30 C; YPD; BY4741 PDR5+ SNQ2+; drug added to: actively dividing cells; 4.33 h
Description: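 S. cerevisiae cultures in YPD at 30°C were treated with each drug of the Enzo FDA-approved library at 20 µg/ml (final µM given per drug). Cells were fixed after 6–7 h (S1) or 6 h (S2), or after 4.33 h for BY4741 (S3), then stained with SYTOX Green. %G1 is the Dean-Jett-Fox G1 peak area divided by the G1+G2/M peak areas, written as a fraction and averaged over at least two independent experiments. DMSO reference: mean ~0.49; >0.60 is called High G1 and <0.3876 Low G1. Scale: lower means mitotic delay.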

Row | SMILES | fraction of cells in G1 phase
1 | CC[C@@]1(O)C[C@H](O[C@H]2C[C@H](N(C)C)[C@H](O[C@H]3C[C@H](O)[C@H](O[C@H]4CCC(=O)[C@H](C)O4)[C@H](C)O3)[C@H](C)O2)c2c(cc3c(c2O)C(=O)c2c(O)cccc2C3=O)[C@H]1C(=O)OC [Aclarubicin] (24.6339 µM) | 0.431
2 | CC1=C(/C=C/C(C)=C/C=C/C(C)=C/C(=O)Nc2ccc(O)cc2)C(C)(C)CCC1 [Fenretinide] (51.0779 µM) | 0.462
3 | CC(C(O)c1ccc(O)cc1)N1CCC(Cc2ccccc2)CC1 (stereo not given) [Ifenprodil] (61.4525 µM) | 0.41
4 | CN1CCN(C2=Nc3cc(Cl)ccc3Nc3ccccc32)CC1 [Clozapine] (61.1935 µM) | 0.437
5 | CC(=O)[C@H]1CC[C@H]2[C@@H]3CCC4=CC(=O)CC[C@]4(C)[C@H]3CC[C@]12C [Progesterone] (63.5987 µM) | 0.501
6 | O=C1CCc2ccc(OCCCCN3CCN(c4cccc(Cl)c4Cl)CC3)cc2N1 [Aripiprazole] (44.6034 µM) | 0.411
7 | CC[C@H](C)C(=O)O[C@H]1C[C@@H](C)C=C2C=C[C@H](C)[C@H](CC[C@@H]3C[C@@H](O)CC(=O)O3)[C@H]21 [Lovastatin] (49.4375 µM) | 0.402

same assay, conditions: temperature: 30 C; YPD; JTY2953 pdr5 snq2 (sensitized); drug added to: actively dividing cells; 6 h

Row | SMILES | fraction of cells in G1 phase
8 | CC1=C(/C=C/C(C)=C/C=C/C(C)=C/C(=O)Nc2ccc(O)cc2)C(C)(C)CCC1 [Fenretinide] (51.0779 µM) | 0.681
9 | C=C1/C(=C\C=C2/CCC[C@]3(C)[C@@H]([C@H](C)/C=C/[C@@H](O)C4CC4)CC[C@@H]23)C[C@@H](O)C[C@@H]1O [Calcipotriene] (48.471 µM) | 0.375
10 | CC(C(O)c1ccc(O)cc1)N1CCC(Cc2ccccc2)CC1 (stereo not given) [Ifenprodil] (61.4525 µM) | 0.694
11 | CC(=O)[C@H]1CC[C@H]2[C@@H]3CCC4=CC(=O)CC[C@]4(C)[C@H]3CC[C@]12C [Progesterone] (63.5987 µM) | 0.693
12 | O=C1CCc2ccc(OCCCCN3CCN(c4cccc(Cl)c4Cl)CC3)cc2N1 [Aripiprazole] (44.6034 µM) | 0.762
13 | CC[C@H](C)C(=O)O[C@H]1C[C@@H](C)C=C2C=C[C@H](C)[C@H](CC[C@@H]3C[C@@H](O)CC(=O)O3)[C@H]21 [Lovastatin] (49.4375 µM) | 0.698

same assay, conditions: temperature: 30 C; YPD; JTY2953 pdr5 snq2 (sensitized); drug added to: cultures diluted from stationary phase; 6-7 h

Row | SMILES | fraction of cells in G1 phase
14 | CC[C@@]1(O)C[C@H](O[C@H]2C[C@H](N(C)C)[C@H](O[C@H]3C[C@H](O)[C@H](O[C@H]4CCC(=O)[C@H](C)O4)[C@H](C)O3)[C@H](C)O2)c2c(cc3c(c2O)C(=O)c2c(O)cccc2C3=O)[C@H]1C(=O)OC [Aclarubicin] (24.6339 µM) | 0.364
15 | NC1CCN(c2nc3c(cc2F)c(=O)c(C(=O)O)cn3-c2ccc(F)cc2F)C1 (stereo not given) [Tosufloxacin] (49.4619 µM) | 0.428
16 | CC(C(=O)O)c1cccc(C(=O)c2ccccc2)c1 (stereo not given) [Ketoprofen+D153] (78.6509 µM) | 0.495
17 | Cc1c(O)cccc1C(=O)N[C@@H](CSc1ccccc1)[C@H](O)CN1C[C@H]2CCCC[C@H]2C[C@H]1C(=O)NC(C)(C)C [Nelfinavir Mesylate] (30.1249 µM) | 0.487
18 | COc1ccc([C@@H]2Sc3ccccc3N(CCN(C)C)C(=O)[C@@H]2OC(C)=O)cc1 [Diltiazem] (44.3459 µM) | 0.544
19 | CN(C)CCC[C@@]1(c2ccc(F)cc2)OCc2cc(C#N)ccc21 [Escitalopram] (61.652 µM) | 0.496
20 | CC1=C(/C=C/C(C)=C/C=C/C(C)=C/C(=O)Nc2ccc(O)cc2)C(C)(C)CCC1 [Fenretinide] (51.0779 µM) | 0.604
21 | C=C1/C(=C\C=C2/CCC[C@]3(C)[C@@H]([C@H](C)/C=C/[C@@H](O)C4CC4)CC[C@@H]23)C[C@@H](O)C[C@@H]1O [Calcipotriene] (48.471 µM) | 0.634
22 | CN(C)c1nc(N(C)C)nc(N(C)C)n1 [Altretamine] (95.1095 µM) | 0.49
23 | CCCCC[C@H](O)/C=C/[C@H]1[C@H](O)CC(=O)[C@@H]1C/C=C\CCCC(=O)O [Dinoprostone] (56.7416 µM) | 0.487
24 | COc1ccccc1O [Guaiacol] (161.108 µM) | 0.531
25 | CC(C(O)c1ccc(O)cc1)N1CCC(Cc2ccccc2)CC1 (stereo not given) [Ifenprodil] (61.4525 µM) | 0.61
26 | Oc1ccc(C2CNCCc3c2cc(O)c(O)c3Cl)cc1 (stereo not given) [Fenoldopam mesylate] (65.41 µM) | 0.533
27 | CCOC(=O)C1=C(C)NC(C)=C(C(=O)OCC)C1c1ccccc1/C=C/C(=O)OC(C)(C)C [Lacidipine] (43.9024 µM) | 0.516
28 | CCCCC1C(=O)N(c2ccccc2)N(c2ccccc2)C1=O [Phenylbutazone] (64.8543 µM) | 0.499
29 | CN1CCN(C2=Nc3cc(Cl)ccc3Nc3ccccc32)CC1 [Clozapine] (61.1935 µM) | 0.319
30 | CC(=O)[C@H]1CC[C@H]2[C@@H]3CCC4=CC(=O)CC[C@]4(C)[C@H]3CC[C@]12C [Progesterone] (63.5987 µM) | 0.607
31 | O=C1CCc2ccc(OCCCCN3CCN(c4cccc(Cl)c4Cl)CC3)cc2N1 [Aripiprazole] (44.6034 µM) | 0.854
32 | Nc1nc(N)nc(-c2cc(Cl)ccc2Cl)n1 [Irsogladine maleate] (78.0958 µM) | 0.471
33 | Cc1ccc(S(=O)(=O)NC(=O)NN2CC3CCCC3C2)cc1 (stereo not given) [Gliclazide] (61.8397 µM) | 0.51
34 | CN1CCN(C2=Nc3ccccc3Sc3ccc(Cl)cc32)CC1 [Clothiapine] (58.1596 µM) | 0.431
35 | C[N+](C)(C)[C@@H](Cc1c[nH]c(=S)[nH]1)C(=O)[O-] [Ergothioneine] (87.2209 µM) | 0.464
36 | CC1COc2c(N3CCN(C)CC3)c(F)cc3c(=O)c(C(=O)O)cn1c23 (stereo not given) [Ofloxacin] (55.344 µM) | 0.505
37 | CC(=O)O[C@]1(C(C)=O)CC[C@H]2[C@@H]3C=C(Cl)C4=CC(=O)CC[C@]4(C)[C@H]3CC[C@@]21C [Chlormadinone acetate] (44.5442 µM) | 0.577
38 | O=C(c1ccc(OCCN2CCCCC2)cc1)c1c(-c2ccc(O)cc2)sc2cc(O)ccc12 [Raloxifene HCl] (42.2301 µM) | 0.508
39 | CC[C@H](C)C(=O)O[C@H]1C[C@@H](C)C=C2C=C[C@H](C)[C@H](CC[C@@H]3C[C@@H](O)CC(=O)O3)[C@H]21 [Lovastatin] (49.4375 µM) | 0.747
40 | CN(C)/N=N/c1[nH]cnc1C(N)=O [Dacarbazine] (109.778 µM) | 0.47
